What all share (assay): NCI-60 one-dose screen, 48 h (100 = growth as untreated, 0 = no growth, -100 = all killed)
Settings in all cases: 10 µM

Experiment [1] relates to NCI-H23 lung.
In experiment [2] the test system is NCI-H226 lung.
In experiment [3] the test system is NCI-H322M lung.
In experiment [4] the test system is HOP-62 NSCLC.
The subject of experiment [5] is NCI-H460 lung.
In experiment [6] the test system is NCI-H522 lung.
Experiment [7] relates to A549/ATCC NSCLC.
Experiment [8] concerns 786-0 renal.
Experiment [9] deals with COLO 205 colon.
Experiment [10] deals with DU-145 prostate.
The subject of experiment [11] is K-562 leukemia.
Experiment [12] concerns MALME-3M melanoma.
The test system of experiment [13] is MDA-MB-231 breast.
Experiment [14] has as its system RXF 393 renal.
The subject of experiment [15] is SF-268 CNS.
The subject of experiment [16] is SF-295 CNS.
For experiment [17], the system named is SF-539 CNS.
The test system of experiment [18] is UACC-257 melanoma.
Experiment [19] deals with M14 melanoma.
Experiment [20] concerns HCT-15 colon.

Compounds without any hit were thinned out: in the full panel of roughly 83,000, 20% have a hit.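 Cell lines were cultured in 96-well plates, exposed to a single compound concentration, and assessed for percent growth 48 hours later.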 A number with no mark means an inactive call. Activity calls are given as the source filed them. The calls were made as follows: active = growth percent below 10; inactive = the rest.

Eight compounds from PubChem BioAssay (NCI) can be followed below.

Regarding `CCN1Cc2c(/C=C/c3ccccc3)nc3ccc(OC)cc3c2N(c2cccc(Cl)c2)C1`, the growth is 59.1% in [1]; 92% in [2]; 90.7% in experiment [3]; 107% in experiment [4]; 71.7% in experiment [5]; 63.7% in experiment [6]. The growth is 33.6% in experiment [7]; 72.3% in [8]; 81.8% in experiment [9]; 112% in [10]; 51.1% in experiment [11]; 95.9% in experiment [12]. Further, the growth was 74% in experiment [13]; 107% in [14]; 102% in [15]; 92.8% in experiment [16]; 75.1% in [17]; 41.5% in [18]. Further, the growth in experiment [19] was 78.4%; in [20], 57.8%.

Take `N=C(N)c1ccc(-c2ccc(-c3cccs3)s2)s1`: the growth in experiment [1] was 51.8%; in [2], 74.2%; in experiment [3], -29.8% (active); in [4] it was -67.4% (active); in [5], -82.2% (active); in [6] it was -69.5% (active). Moreover, the growth in experiment [7] is -63.2% (active); in experiment [8] it was -88.6% (active); in experiment [9], -93.8% (active); in experiment [10], -91.6% (active); in experiment [11] it was -68% (active); in experiment [12] it was -73.9% (active). The growth in experiment [13] is -74.3% (active); in [14], -91.7% (active); in experiment [15], -29.3% (active); in experiment [16] it was -79.5% (active); in experiment [17], 25.9%; in [18], -68.5% (active). Further, the growth in [19] was -79.5% (active); in [20], -68.4% (active).

In the case of `O=C(Nc1nc(-c2ccccc2Cl)cs1)c1cc(-c2ccc(Cl)cc2)nc2ccc(Cl)cc12`, the growth in experiment [1] was 28.8%; in [2], 72.7%; in [3], 90.8%; in experiment [4], 28.5%; in [5], 96.3%; in experiment [6], 57.8%. Also, the growth is 92.7% in experiment [7]; 23.5% in [8]; 94.3% in experiment [9]; 32% in experiment [10]; 14.8% in [11]; 41.5% in experiment [12]. The growth is 22% in experiment [13]; 88.8% in experiment [14]; 28.3% in [15]; 89.4% in experiment [16]; -5.27% (active) in experiment [17]; 66.8% in [18]. Further, the growth was -2.68% (active) in experiment [19] and 8.89% (active) in [20].

With `N#CC1=C(Nc2ccccc2Cl)SC(c2ccccc2O)NC1=O` (configuration not stated), the growth was 112% in [1]; 120% in experiment [2]; 114% in [3]; 115% in experiment [4]; 121% in [5]; 1.13% (active) in experiment [6]. Further, the growth is 56.4% in experiment [7]; 114% in [8]; 121% in experiment [9]; 117% in experiment [10]; 102% in [11]; 116% in experiment [12]. Also, the growth was 113% in experiment [13]; 121% in experiment [14]; 112% in experiment [15]; 113% in experiment [16]; 99.6% in experiment [17]; 37.1% in experiment [18]. The growth in experiment [19] was 109%; in [20] it was 119%.

As for `Cc1c(Cl)cccc1NC(=O)c1sc2nc3c(cc2c1N)C(=O)CCC3`, the growth in [1] was 16.4%; in [2] it was 55.8%; in experiment [3], 27.8%; in [4], 34%; in [5] it was 4.71% (active); in [6], -28.4% (active). Also, the growth in experiment [7] was 16.7%; in [8], 37.7%; in experiment [9], -30% (active); in [10], -17.7% (active); in experiment [11], 7.09% (active); in [12] it was 40.1%. For the same compound, the growth in [13] was 12.6%; in experiment [14] it was -16.4% (active); in experiment [15] it was 37.4%; in [16], -8.15% (active); in [17], -40.7% (active); in experiment [18], 48.1%. Further, the growth in [20] was 21%.

In the case of `CNc1ccc(CSc2ccc(C)cc2)cc1`, the growth is 91.2% in experiment [1]; 32.8% in [2]; 88.9% in experiment [3]; 90.4% in experiment [4]; 80.8% in experiment [5]; 4.69% (active) in [6]. In addition, the growth was 42.4% in [7]; 31.6% in experiment [8]; 86.4% in experiment [9]; 90.8% in experiment [10]; 119% in experiment [11]; 94.4% in experiment [12]. Also, the growth in [13] is 33.4%; in experiment [14], 64.2%; in experiment [15] it was 69.6%; in experiment [16] it was 103%; in experiment [17], 56.3%; in experiment [18], 93%. In addition, the results for the growth in [19] and in experiment [20] were 84.7% and 89.2%, respectively.

On to `COc1cc(OC)cc(-c2cncn2-c2ccc(-c3nc4cc(OC)cc(OC)c4s3)cc2)c1`, for which the growth in experiment [1] was 57.5%; in experiment [2], 67.7%; in experiment [3] it was 82.8%; in experiment [4] it was 79.7%; in [5], 51.3%; in experiment [6], 61.3%. Besides, the growth in experiment [7] is 45.4%; in experiment [8], 66%; in [9], 79.5%; in experiment [10], 78.1%; in experiment [11], 19.2%; in experiment [12] it was 48%. The growth in [13] was 66.5%; in experiment [14], 58.1%; in experiment [15], 68.5%; in experiment [16], -22% (active); in experiment [17] it was 62.6%; in experiment [18], 82.4%. Further, in experiment [20], the growth was 48.4%.

On to `COc1ccc(C2=NN(C(=O)c3ccc(S(C)(=O)=O)cc3)C(c3ccc(OC)c(OC)c3)C2)c(OC)c1` (configuration not stated), for which the growth in experiment [1] was 104%; in experiment [2], 85.5%; in experiment [3] it was 93.9%; in experiment [4] it was 74.4%; in experiment [5], 107%; in experiment [6], 86.6%. The growth in [7] is 91.7%; in [8], 99.8%; in [9], 111%; in experiment [10] it was 98%; in experiment [11], 77.2%; in experiment [12] it was 113%. The growth in experiment [13] is 95.2%; in [14] it was 105%; in [15] it was 89%; in experiment [16], 98.7%; in [17] it was 102%; in experiment [18], 92.2%. Also, the growth in experiment [20] was 99.4%.
